# Measured values taken from PubChem BioAssay (NCI).
# The panel holds about 83,000 compounds, 20% with a hit somewhere; the sample as a whole holds those more often.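 Treatment: one concentration, 48 hours, 96-well format. Scoring: percent growth, with anything below 10 considered active.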 A number with no mark means an inactive call. Active and inactive are the calls of the source.
# System: OVCAR-5 ovarian
# Experiment: NCI-60 one-dose screen, 48 h (100 = growth as untreated, 0 = no growth, -100 = all killed)
# Conditions: 10 µM
row,Compound,growth
1,CC1(C)CNC(=O)N1,108%
2,Nc1ccn([C@@H]2O[C@H](COP(=O)(O)O[C@@H]3C[C@H](n4cc(F)c(=O)[nH]c4=O)O[C@@H]3COP(=O)(O)O[C@@H]3C[C@H](n4cc(F)c(=O)[nH]c4=O)O[C@@H]3COP(=O)(O)O[C@@H]3C[C@H](n4cc(F)c(=O)[nH]c4=O)O[C@@H]3COP(=O)(O)O[C@@H]3C[C@H](n4cc(F)c(=O)[nH]c4=O)O[C@@H]3COP(=O)(O)O[C@@H]3C[C@H](n4cc(F)c(=O)[nH]c4=O)O[C@@H]3COP(=O)(O)O[C@@H]3C[C@H](n4cc(F)c(=O)[nH]c4=O)O[C@@H]3COP(=O)(O)O[C@@H]3C[C@H](n4cc(F)c(=O)[nH]c4=O)O[C@@H]3COP(=O)(O)O[C@@H]3C[C@H](n4cc(F)c(=O)[nH]c4=O)O[C@@H]3COP(=O)(O)O[C@@H]3C[C@H](n4cc(F)c(=O)[nH]c4=O)O[C@@H]3COP(=O)(O)O[C@@H]3C[C@H](n4cc(F)c(=O)[nH]c4=O)O[C@@H]3COP(=O)(O)OCCOCCOCCOCCOCCOCCO)[C@H](O)C2O)c(=O)n1 (stereo partly drawn),89.9%
3,CCCCN(CCCC)c1ccc(C(=NC(C)CCCN(CC)CC)c2ccc(N(C)C)cc2)cc1 (stereo not drawn),-6.48% (active)
4,Cc1nc2cc(-n3c(-c4ccc(F)cc4)nc4ccccc4c3=O)ccc2n1Cc1ccccc1,65.2%
5,CN(C)Cc1cccs1,98.5%
6,CCCCCCCCCCCCc1ccc(C(=O)/C=C/C(=O)O)cc1,94.1%
7,Nc1nsc(C(=O)c2ccc(O)cc2)n1,93.6%
8,O=C(CSc1nnc(-c2ccc(Cl)cc2)o1)c1ccccc1,97.7%
9,NC1CCC(Nc2nc(NCc3ccc(-c4cccs4)nc3)c3ncn(C4CCCC4)c3n2)CC1 (stereo not drawn),22.6%
10,CCCCOCC(=O)NC(NP(=O)(N(C)C)N(C)C)C(Cl)(Cl)Cl (stereo not drawn),109%
11,CCOc1ccc(-n2cc(-c3ccc(N(C)C)cc3)[n+]3c2CCCCC3)cc1,40%
12,CCC1(C)OC(=O)NC1=O (stereo not drawn),97.1%
13,CC(=O)Nc1ccc(Sc2ccc(NC(C)=O)cc2)cc1,95.8%
14,O=C1CC[C@@H](C(=O)N[C@H]2CSSC[C@@H](C(=O)NCCc3ccccc3)NC(=O)[C@H](Cc3ccccc3)NC(=O)[C@@H]3CCCN3C(=O)[C@@H]3CCCN3C2=O)N1,90.4%
15,O=C1CC(c2cccc(-c3cccnc3)c2)=Nc2ccc(Br)cc2N1,91.5%
16,Clc1cc(Cl)c(OCCCCCCN2CCNCC2)c(Cl)c1,71%
17,CCCCCC(CCC)COC(=O)c1ccc(OC)cc1 (stereo not drawn),102%
18,O=c1oc2cc(OS(=O)(=O)C3CC3)ccc2c2c1CCCCCC2,100%
19,C=C1C(=O)O[C@H]2[C@H]1CC/C(COC(=O)OCCCCCOC(=O)OC/C1=C/CC[C@@]3(C)O[C@H]3[C@H]3OC(=O)C(=C)[C@@H]3CC1)=C\CC[C@@]1(C)O[C@@H]21,-36.2% (active)

row,Compound,growth
1,CCOC(=O)c1c(Cl)c2c(n1Cc1cccc(OC)c1)-c1oncc1CC2,74.3%
2,COc1cc2nc(Sc3sc(N)nc3C)n(-c3ccc(Oc4ccccc4)cc3)c(=O)c2cc1OC,106%
3,CCCCCCCCCCN=C(c1ccc(N(C)C)cc1)c1ccc(N(C)C)cc1,71.5%
4,Cc1cccc2c(Nc3ccc(NS(C)(=O)=O)cc3)c3ccc([N+](=O)[O-])cc3nc12,49.9%
5,C[C@H](NC(=O)[C@@H]1CSSC[C@@H](NC(=O)Cc2nc3ccccc3cc2O)C(=O)NCC(=O)N1C)c1ccccc1,104%
6,O=C(Nc1ccc(CN2CCOCC2)cc1)c1ccc(-c2cc(Cl)ccc2Cl)o1,72.1%
7,COc1c(-c2c3sc(=O)[nH]c3nc3c2c(=O)[nH]n3C(C)C)cc2c(c1OC)OCO2,96.7%
8,COc1ccc(-c2nnc(SCC(=O)c3ccccc3)o2)cc1,100%
9,S=c1c2ncccc2c(-c2ccccn2)nn1Cc1ccccn1,111%
10,COc1cc(C2C=C(c3ccc(Cl)c(Cl)c3)N=C3SC(C)=CN32)cc(OC)c1OC (stereo not drawn),93.2%
11,O=C(NCCc1nccs1)c1cnc2c(S)cccc2c1,75.2%
12,N#Cc1c(-c2ccccc2)nc(SCC(=O)N2CCOCC2)[nH]c1=O,103%
13,CCCCCCN=C(N)CCCCCCCCCCC(N)=NCCCCCC,49.1%
14,CNC(=O)c1cc(Oc2ccc(NC(=O)Nc3ccc(Cl)c(C(C)(C)C)c3)c(F)c2)ccn1,82.6%
15,CN(C)c1ccc2c(c1)OC(N)=C(C#N)C2c1ccc2c(c1)CCO2 (stereo not drawn),57.2%
16,CCc1c(C(=O)NCc2c(O)ccc3cccc(O)c23)[nH]c(C)c1C(C)=O,90.4%
17,CC(=O)c1ccc(NCn2nc(-c3ccc(Cl)cc3)oc2=S)cc1,85.2%
18,COC(=O)c1cnc2c(c1)Oc1ccc(Cl)cc1-c1cc(C)nn1-2,89%
19,Clc1cc(Cl)c(Cl)c(-c2nc(-c3cccnc3)cs2)c1,79.6%
